# Measured values as given in PubChem BioAssay (NCATS).
# Unmarked numbers belong to inactive results. Records with an inconclusive call do not appear. Where a call stands in place of a potency, no number is given. Activity calls are given as the source filed them. Unless noted, the call rests on the fitted dose curve; in most records, active means well fitted curve in the direction sought with a large enough effect; inconclusive means small, poorly fitted or top-dose-only effect, or another doubt; inactive means no such curve, though single readings can be large; an effect the other way counts as inactive or inconclusive.
# Columns and labels:
# [1] = qHTS for Inhibitors of Plasmodium falciparum (DD2) proliferation (AID 504314); further: potency means the concentration at half of the fitted maximal effect;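 on activity, negative = inhibition: parasite DNA measured by SYBR Green fluorescence after red cell lysis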
# Method in brief: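 SYBR Green growth assay: 72 h compound exposure of infected red cells (2.5% hematocrit, 0.3% parasitemia), then lysis and overnight dye staining, fluorescence 485/535 nm. Values scaled between DMSO and 0.29 uM artemisinin controls.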
# [2] = qHTS for Inhibitors of Plasmodium falciparum (GB4) proliferation (AID 504315); further: nearly all actives have a fitted effect of over 50% in size
# Method in brief: (§1)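 Parasite growth measured as SYBR Green DNA fluorescence (ex 485, em 535 nm) after overnight lysis following 72 h culture at 37 °C, 0.3% parasitemia, 2.5% hematocrit. Values normalized against DMSO and 0.29 uM artemisinin controls, with plate-stack correction.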
# [3] = qHTS for Inhibitors of Plasmodium falciparum (CP250) proliferation (AID 504320)
# Method in brief: as §1
# [4] = target: Atrial natriuretic peptide receptor 1 (Homo sapiens) (UniProt P16066); assay: Natriuretic polypeptide receptor (hNpr1) antagonism - Pilot CMLD screen (AID 1347052; calls by dose curve;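 further: HEK293 cells with hNpr1 stimulated by hNppA peptide at 0.1 nM; cGMP level read as GloSensor luciferase luminescence after agonist stimulation; series mostly up to about 9.2 µM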)
# Sequence of Atrial natriuretic peptide receptor 1 (Homo sapiens) (P16066 whole entry, looked up): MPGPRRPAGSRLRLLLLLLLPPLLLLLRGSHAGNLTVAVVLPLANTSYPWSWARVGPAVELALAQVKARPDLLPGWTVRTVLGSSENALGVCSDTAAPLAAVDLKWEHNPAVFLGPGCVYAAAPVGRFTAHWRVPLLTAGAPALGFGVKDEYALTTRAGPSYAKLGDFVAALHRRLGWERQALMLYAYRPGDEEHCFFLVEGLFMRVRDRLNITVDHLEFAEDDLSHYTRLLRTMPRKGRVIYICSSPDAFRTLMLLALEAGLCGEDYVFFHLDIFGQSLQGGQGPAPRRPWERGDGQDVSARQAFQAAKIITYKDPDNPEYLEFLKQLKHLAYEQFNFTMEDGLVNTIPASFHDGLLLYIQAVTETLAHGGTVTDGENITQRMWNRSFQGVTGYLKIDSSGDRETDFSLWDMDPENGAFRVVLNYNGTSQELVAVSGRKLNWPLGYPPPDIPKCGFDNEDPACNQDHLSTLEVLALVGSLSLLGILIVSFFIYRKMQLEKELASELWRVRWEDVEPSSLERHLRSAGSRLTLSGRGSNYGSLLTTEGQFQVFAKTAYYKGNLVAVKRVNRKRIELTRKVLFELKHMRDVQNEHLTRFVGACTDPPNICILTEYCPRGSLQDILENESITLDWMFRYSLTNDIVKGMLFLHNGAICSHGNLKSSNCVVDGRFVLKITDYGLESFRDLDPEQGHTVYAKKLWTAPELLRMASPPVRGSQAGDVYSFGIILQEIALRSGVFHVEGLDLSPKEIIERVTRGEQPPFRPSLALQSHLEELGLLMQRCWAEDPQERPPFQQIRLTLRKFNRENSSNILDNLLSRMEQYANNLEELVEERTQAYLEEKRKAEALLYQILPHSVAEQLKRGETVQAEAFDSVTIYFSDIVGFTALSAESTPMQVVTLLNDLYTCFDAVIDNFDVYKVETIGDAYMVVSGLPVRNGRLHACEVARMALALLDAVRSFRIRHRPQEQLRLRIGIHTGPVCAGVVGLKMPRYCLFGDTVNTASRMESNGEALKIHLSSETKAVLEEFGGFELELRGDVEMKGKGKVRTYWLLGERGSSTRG
# [5] = qHTS for Inhibitors of Plasmodium falciparum (7G8) proliferation (AID 504316); further: nearly all actives have a fitted effect of over 65% in size; further: potency means the concentration at half of the fitted maximal effect; on activity change, negative = inhibition: series mostly up to about 6.7 µM
# Method in brief: as §1
# [6] = qHTS for Inhibitors of Plasmodium falciparum (HB3) proliferation (AID 504318); further: nearly all actives have a fitted effect of over 60% in size; further: potency means the concentration at half of the fitted maximal effect
# Method in brief: as §1
# [7] = target: Cytochrome P450 3A4 (Homo sapiens) (UniProt P08684); assay: qHTS Assay for Activators of Cytochrome P450 3A4 (AID 885); further: nearly all actives have a fitted effect of over 65% in size
# Sequence of Cytochrome P450 3A4 (Homo sapiens) (P08684 whole entry, looked up): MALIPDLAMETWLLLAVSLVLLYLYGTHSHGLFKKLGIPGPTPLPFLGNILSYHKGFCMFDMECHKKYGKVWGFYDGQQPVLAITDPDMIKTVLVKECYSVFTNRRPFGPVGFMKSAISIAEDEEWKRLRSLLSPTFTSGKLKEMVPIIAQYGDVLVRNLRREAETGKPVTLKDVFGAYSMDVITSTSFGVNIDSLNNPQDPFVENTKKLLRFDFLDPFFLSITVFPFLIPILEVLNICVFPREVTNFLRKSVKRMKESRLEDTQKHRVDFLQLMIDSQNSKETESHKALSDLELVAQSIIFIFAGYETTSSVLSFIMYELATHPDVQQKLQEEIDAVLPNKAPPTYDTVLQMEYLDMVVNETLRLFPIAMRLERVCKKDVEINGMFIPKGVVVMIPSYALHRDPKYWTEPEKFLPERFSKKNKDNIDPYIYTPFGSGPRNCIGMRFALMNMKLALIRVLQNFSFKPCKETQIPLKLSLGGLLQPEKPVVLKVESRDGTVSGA
# Method in brief: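 Luminescent readout of luciferin formed from 25 uM Luciferin-PPXE (KM level) by 20 nM CYP3A4 in 200 mM KPO4, with 60 min NADPH-driven reaction at room temperature after 10 min compound exposure. Ketoconazole (57 uM) defined 100% inhibition.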
# [8] = target: Cytochrome P450 3A4 (Homo sapiens) (UniProt P08684); assay: qHTS Assay for Inhibitors and Substrates of Cytochrome P450 3A4 (AID 884); further: potency means the concentration at half of the fitted maximal effect; nearly all actives have a fitted effect of over 50% in size
# Method in brief: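 Luminescent readout of luciferin produced by CYP3A4 (20 nM) dealkylation of Luciferin-PPXE, 25 uM (its KM). NADPH-driven reaction ran 60 min at RT after 10 min compound preincubation; data scaled to 57 uM ketoconazole as 100% inhibition.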
# [9] = target: Cytochrome P450 2C9 (Homo sapiens) (UniProt P11712); assay: qHTS Assay for Inhibitors and Substrates of Cytochrome P450 2C9 (AID 883); further: nearly all actives have a fitted effect of over 60% in size
# Sequence of Cytochrome P450 2C9 (Homo sapiens) (P11712 whole entry, looked up): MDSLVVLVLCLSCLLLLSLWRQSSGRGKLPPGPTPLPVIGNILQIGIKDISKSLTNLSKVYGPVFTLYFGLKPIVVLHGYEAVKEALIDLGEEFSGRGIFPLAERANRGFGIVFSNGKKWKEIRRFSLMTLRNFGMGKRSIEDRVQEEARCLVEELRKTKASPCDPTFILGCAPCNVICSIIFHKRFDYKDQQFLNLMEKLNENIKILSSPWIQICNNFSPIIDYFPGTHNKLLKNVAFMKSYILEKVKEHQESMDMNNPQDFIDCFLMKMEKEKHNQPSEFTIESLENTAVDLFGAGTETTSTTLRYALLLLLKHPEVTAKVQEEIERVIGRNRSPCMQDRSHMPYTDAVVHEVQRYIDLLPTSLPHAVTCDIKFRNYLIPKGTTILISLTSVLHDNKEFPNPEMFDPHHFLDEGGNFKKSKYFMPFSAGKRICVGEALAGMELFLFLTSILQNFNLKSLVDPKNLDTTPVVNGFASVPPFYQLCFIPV
# Method in brief: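 Human CYP2C9 (10nM) hydroxylated Luciferin-H (100uM, at its KM) to luciferin in 25mM KPO4. Compound was preincubated 10 min at 37C, then NADPH regeneration started a 60 min reaction at 37C. Luminescence was read after detection reagent, normalized to 57uM sulphaphenazole.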
# [10] = target: Cytochrome P450 2C19 (Homo sapiens) (UniProt P33261); assay: qHTS Assay for Inhibitors and Substrates of Cytochrome P450 2C19 (AID 899); further: potency means the concentration at half of the fitted maximal effect; nearly all actives have a fitted effect of over 60% in size
# Sequence of Cytochrome P450 2C19 (Homo sapiens) (P33261 whole entry, looked up): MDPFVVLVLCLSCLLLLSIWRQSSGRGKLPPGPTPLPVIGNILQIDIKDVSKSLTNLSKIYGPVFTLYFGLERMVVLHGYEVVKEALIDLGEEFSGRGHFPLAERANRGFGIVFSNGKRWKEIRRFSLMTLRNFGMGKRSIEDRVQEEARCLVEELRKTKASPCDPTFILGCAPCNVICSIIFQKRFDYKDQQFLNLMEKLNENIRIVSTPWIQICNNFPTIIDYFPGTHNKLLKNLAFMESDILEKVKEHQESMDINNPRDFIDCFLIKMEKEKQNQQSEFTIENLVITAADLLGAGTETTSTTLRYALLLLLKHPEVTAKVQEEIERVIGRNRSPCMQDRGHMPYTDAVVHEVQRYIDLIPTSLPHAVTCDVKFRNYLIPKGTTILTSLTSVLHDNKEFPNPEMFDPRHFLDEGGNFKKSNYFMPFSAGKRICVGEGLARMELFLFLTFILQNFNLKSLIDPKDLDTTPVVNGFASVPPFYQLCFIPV
# Method in brief: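 Human CYP2C19 (5nM) with Luciferin-H EGE at 10uM (its KM) in 50mM KPO4 was preincubated with compound for 10 min at 37C. NADPH regeneration started a 60 min 37C reaction. Luciferin was read by luminescence, normalized to 57uM ketoconazole.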
smiles,measurement,setting,value
COC(=O)CCC(=O)OC1(C)C(=O)C=C2C=C(C3CC3)N(c3ccc(CO)cc3)C=C2C1=O (stereo unspecified),"activity, negative = inhibition",[1],-5.46% [at 1.12 µM]
same,Potency,[2],inactive
same,Potency,[3],inactive
same,Potency,[4],inactive
C[C@H]1Cc2c(COc3ccccc3)nc3c(c2CO1)CN(C(=O)NCc1ccco1)CC3,"activity, negative = inhibition",[1],-0.216% [at 1.12 µM]
same,Potency,[2],inactive
same,Potency,[3],inactive
same,Potency,[4],inactive
COc1ccc2c(c1)O[C@@H](c1cccc(C(F)(F)F)c1)[C@H](OC(=O)NC1CCCC1)C2=O,Potency,[1],inactive
same,Potency,[2],inactive
same,Potency,[3],inactive
same,Potency,[4],inactive
COc1cc(CCN2C(=O)NC(c3ccccc3)C(C(C)=O)=C2C)cc(OC)c1OC (stereo unspecified),Potency,[1],inactive
same,Potency,[2],inactive
same,Potency,[3],inactive
same,Potency,[4],inactive
COC1=C[C@@H](C(=O)N[C@H]2CCCC[C@H]2NC(C)=O)[C@@H](C)[C@H](c2ccccc2)CC1=O,Potency,[1],inactive
same,Potency,[2],inactive
same,Potency,[3],inactive
same,Potency,[4],inactive
COc1ccc(-c2nc3c(c4c2C[C@H](c2ccccc2)OC4)CN(S(=O)(=O)c2ccc(NC(C)=O)cc2)CC3)c(C)c1,"activity, negative = inhibition",[1],-0.765% [at 1.12 µM]
same,Potency,[2],inactive
same,Potency,[3],inactive
same,Potency,[4],inactive
COC(=O)N1[C@H]2CC[C@@]3(C)CC(=O)C[C@]1(C)C3c1ccccc12,Potency,[1],inactive
same,Potency,[2],inactive
same,Potency,[3],inactive
same,Potency,[4],inactive
C=C(C(C)=O)C(O)c1ccccc1 (stereo unspecified),Potency,[1],inactive
same,Potency,[2],inactive
same,Potency,[3],inactive
same,Potency,[4],inactive
Cc1cc2c(c(=O)o1)[C@H]1O[C@](CCCCN3C(=O)c4ccccc4C3=O)(Cc3cc(C#N)ccc31)O2,Potency,[1],inactive
same,Potency,[2],inactive
same,Potency,[3],inactive
same,Potency,[4],inactive
COc1ccc2c(c1)C(=O)[C@@H](OC(=O)NCCc1ccc(OC)c(OC)c1)[C@H](c1ccc(OC)c(Br)c1)O2,Potency,[1],inactive
same,Potency,[2],inactive
same,Potency,[3],inactive
same,Potency,[4],inactive
CC1(OC(=O)C2CCCC2)C(=O)C=C2C=C(c3ccsc3)N(C(CO)CO)C=C2C1=O (stereo unspecified),Potency,[1],inactive
same,Potency,[5],inactive
same,Potency,[6],inactive
same,Potency,[4],inactive
COc1ccc(C=CNC(=O)c2ccc(OC)cc2)cc1,Potency,[1],inactive
same,Potency,[2],inactive
same,Potency,[3],inactive
same,Potency,[4],inactive
Cc1ccc2[nH]c3nc(CCCn4ccnc4-c4ccccc4)nnc3c2c1,"activity change, positive = activation",[7],-50.4% [at 11.4 µM]
same,Potency,[1],inactive
same,Potency,[2],inactive
same,Potency,[3],inactive
same,Potency,[4],inactive
COc1ccc(C=CC2=C[C@]3(C)C[C@]2(C)[C@H](c2ccc(OC)cc2)CC3=O)cc1,Potency,[1],1500 nM (active)
same,Potency,[5],1510 nM (active)
same,Potency,[6],1510 nM (active)
same,Potency,[4],inactive
COC(=O)c1c(C(=O)OC)c2c3cc(OC)c(OC)cc3ccn2c1C(=O)OC,Potency,[1],inactive
same,Potency,[5],inactive
same,Potency,[6],inactive
same,Potency,[4],inactive
COC(=O)C1=C(C(=O)OC)[C@@H]2N(C)c3ccccc3[C@@]23CCC(=O)N(CCCOC(C)C)C3=N1,Potency,[1],inactive
same,Potency,[2],inactive
same,Potency,[3],inactive
same,Potency,[4],inactive
C=CCOC(=O)N[C@H](c1ccc(-c2ccccc2)cc1)[C@H](C)C=CCC(=O)OC,Potency,[1],inactive
same,Potency,[2],inactive
same,Potency,[3],inactive
same,Potency,[4],inactive
CC(C)=CCC12CC3[C@@H](O)C(C(=O)c4ccccc4)(C1=O)C(=O)C(CC=C(C)C)(C2=O)C3(C)C (stereo partly specified),Potency,[1],inactive
same,Potency,[5],inactive
same,Potency,[4],inactive
COc1ccc(-c2cnnc(CCCn3ccnc3-c3ccccc3)n2)cc1,Potency,[8],6310 nM (active)
same,"activity change, positive = activation",[7],-71.9% [at 11.4 µM]
same,Potency,[1],inactive
same,Potency,[2],inactive
same,Potency,[4],inactive
COC(=O)C1=C(C(=O)OC)[C@@H]2Nc3ccccc3[C@@]23C[C@@H](C(=O)OC)N(C(=O)N2CCNC2=O)C3=N1,Potency,[1],inactive
same,Potency,[2],inactive
same,Potency,[3],inactive
same,Potency,[4],inactive
CC=C[C@@H]1Oc2ccc(OC)cc2N2C(=O)[C@H](C)[C@@H](OCOC)[C@H]12,Potency,[1],inactive
same,Potency,[2],inactive
same,Potency,[3],inactive
same,Potency,[4],inactive
CCCCCCC1=Cc2cc(OC)c(OC)cc2C(C(C(C)=O)C(=O)OCC)O1 (stereo unspecified),"activity change, negative = inhibition",[9],25.3% [at 11.4 µM]
same,"activity change, positive = activation",[7],-42.2% [at 11.4 µM]
same,Potency,[10],1580 nM (active)
same,Potency,[1],inactive
same,Potency,[2],inactive
same,Potency,[4],inactive
COC(=O)C1=C(C(=O)OC)[C@@H]2N(CC=C(C)C)c3ccccc3[C@@]23CCC(=O)N(CCc2ccccn2)C3=N1,Potency,[1],inactive
same,Potency,[2],inactive
same,Potency,[3],inactive
same,Potency,[4],inactive
C[C@H]1Cc2c(COc3ccccc3)nc3c(c2CO1)CN(S(=O)(=O)c1ccc2c(c1)OCCN2C)CC3,"activity, negative = inhibition",[1],-3.65% [at 1.12 µM]
same,Potency,[2],inactive
same,Potency,[3],inactive
same,Potency,[4],inactive
CCCCCCCc1cc2c(cn1)C(=O)C(C)(OC(C)=O)C(O)=C2Cl (stereo unspecified),Potency,[1],1890 nM (active)
same,Potency,[5],953 nM (active)
same,Potency,[4],inactive
COC(=O)C=C[C@H]1c2ccccc2[C@@H](OC)[C@@H]1C,Potency,[1],inactive
same,Potency,[5],inactive
same,Potency,[6],inactive
same,Potency,[4],inactive
CCO[C@H](c1cc(OC)cc([N+](=O)[O-])c1OC)[C@H](C)[C@@H](OC)[C@H](C)C=CCC(=O)OC,Potency,[1],inactive
same,Potency,[5],inactive
same,Potency,[4],inactive
C#CCCCON=C1C[C@@H](O)[C@H](O)[C@H]2[C@@H]3C(=O)N(Cc4ccccc4)C(=O)[C@@H]3CC[C@H]12,Potency,[1],inactive
same,Potency,[2],inactive
same,Potency,[3],inactive
same,Potency,[4],inactive
C[C@H]1[C@@H](C(=O)N2CCCC2)CC(=O)C(=NOCc2ccccc2)C[C@H]1c1ccccc1,Potency,[1],inactive
same,Potency,[2],inactive
same,Potency,[3],inactive
same,Potency,[4],inactive
COC(=O)C1=C(C)N(Cc2ccco2)C(=O)NC1c1ccc(Br)cc1 (stereo unspecified),Potency,[1],inactive
same,Potency,[2],inactive
same,Potency,[3],inactive
same,Potency,[4],inactive
